# Cruzain noTriton: blocks cruzain activity in detergent-free assay; purified cruzain, Z-FR-AMC fluorescence, no detergent; Potency, µM, inactives show max response, negative = inhibition, most hits filed as inhibitors; 200,000 compounds, 2.3% hits;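 note: plate controls were enzyme without inhibitor for no effect and buffer without enzyme for full effect; nearly all actives have a fitted effect of over 40% in size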
# Target sequence (P25779 123-467 limits assumed): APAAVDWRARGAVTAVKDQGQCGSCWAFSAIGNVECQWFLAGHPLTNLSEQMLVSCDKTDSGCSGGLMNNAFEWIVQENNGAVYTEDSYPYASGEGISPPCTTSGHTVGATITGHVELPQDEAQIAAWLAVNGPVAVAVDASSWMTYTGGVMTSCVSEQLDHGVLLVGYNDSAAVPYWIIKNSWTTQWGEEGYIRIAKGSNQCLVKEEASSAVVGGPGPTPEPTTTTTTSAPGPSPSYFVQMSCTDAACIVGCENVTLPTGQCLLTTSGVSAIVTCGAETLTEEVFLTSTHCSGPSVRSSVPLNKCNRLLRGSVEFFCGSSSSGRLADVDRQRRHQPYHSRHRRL
#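 Detergent-free condition (0.00005% Triton X-100) in acetate buffer pH 5.5 with DTT. 1.5 nM enzyme and compound were pre-mixed 15 min, then 2 uM Z-FR-AMC substrate added; reaction progress from fluorescence change between first and third reads (60 s).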
# Cruzain inh Det: blocks cruzain activity in presence of Triton detergent; purified cruzain, Z-FR-AMC fluorescence, 0.01% Triton; AID 1478; Potency, µM, inactives show max response, negative = inhibition, usual class: inhibitors; 200,000 compounds, 0.43% hits; P25779;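 note: plate controls were neutral wells for no effect and buffer without enzyme for full effect; nearly all actives have a fitted effect of over 40% in size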
#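 Read-out: AMC fluorescence (360 nm excitation, 450 nm emission), four reads over 2 min, first-to-third difference used. Conditions: cruzain 1.5 nM, Z-FR-AMC 2 uM, pH 5.5 acetate, 5 mM DTT, 0.01% Triton X-100.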
# Active calls of the source: *; ? = inconclusive. A selection: hits, their analogues and other compounds. The true share with any hit is near 2.6%. Calls come from the whole dose curve; as a rule, active = well fitted curve in the direction sought with a large enough effect; inconclusive = small, poorly fitted or top-dose-only effect, or another doubt; inactive = no such curve, though single readings can be large; an effect the other way counts as inactive or inconclusive. Potency is the fitted concentration of half-maximal effect.
SMILES,Cruzain noTriton,Cruzain inh Det
O=C(N/N=C\c1ccc(-c2ccccc2[N+](=O)[O-])o1)C1COc2ccccc2O1 (stereo not drawn),?,-11%
O=C(NNC(=O)c1ccccc1Br)c1cccc(Cl)c1,-4%,3%
CCOC(=O)/C=C/C(=O)OCC(=O)Nc1ccc(OC)c(Cl)c1,16µM*,13µM*
Cc1ccc(NC(=O)N(Cc2ccc3c(c2)OCO3)Cc2cc3cc4c(cc3[nH]c2=O)OCCO4)cc1,32µM*,2%
CC(=O)c1ccc(NS(=O)(=O)c2ccc3[nH]c4c(c3c2)CCCCCC4)cc1,?,-12%
Cc1cccn2c(=O)c(C(=O)N3CCN(c4ccc(Cl)cc4)CC3)cnc12,9%,-9%
Cc1ccc(C(=O)NCC(=O)NCC(=O)OCc2ccc(Cl)cc2)cc1,1%,-3%
COc1ccc(Br)cc1C1Sc2ccccc2NC2=C1C(=O)c1ccccc12 (stereo not drawn),16µM*,-2%
Cc1ccc(C(=O)NN2C(=O)/C(=C/c3cn(C)c4ccccc34)SC2=S)cc1,10µM*,1%
Cc1cc(C)c2c(-n3cccc3)c(C(=O)NCCc3ccccc3)sc2n1,12%,-4%
COc1ccc(C(=O)NCCc2csc(-c3ccc(Cl)cc3)n2)c(OC)c1,?,-13%
O=C(CSc1ncnc2c1cnn2-c1ccc(Cl)cc1)NCc1ccc2c(c1)OCO2,13µM*,3%
O=C(NC(=S)Nc1nc2c(s1)CCCC2)c1ccc(C(=O)c2ccccc2)cc1,25µM*,0%
COc1ccc(-c2c(C)c3ccc(O)c(CN4CCCC4)c3oc2=O)cc1,3%,-6%
CCN(CC)c1ccc(NC(=O)C2CCN(S(=O)(=O)c3c(C)noc3/C=C/c3ccccc3F)CC2)c(C)c1,-10%,1%
COC(=O)[C@@]1(Cc2ccc(OC)cc2)[C@H]2c3cc(C(=O)N4CCCC4)n(CCc4ccccn4)c3C[C@H]2CN1C(=O)c1ccccc1,?,-6%
CC(NC(=O)c1ccc2c(c1)sc1nc(-c3ccc(F)cc3)cn12)C12CC3CC(CC(C3)C1)C2 (stereo not drawn),0%,0%
Cc1ccc(C(=O)Nc2nnc(S(=O)(=O)N3c4ccccc4CC3C)s2)cc1 (stereo not drawn),1%,-2%
CCCn1c(-c2ccc(F)cc2)nc2c(NCCCCN3CCCC3)nc(C)nc21,-1%,-3%
O=C1CCCCC(=O)N(c2ccccc2)c2ccccc21,6%,4%
Cc1cc(/C=C2/NC(=O)N(Cc3ccccc3F)C2=O)c(C)n1C,25µM*,-6%
COc1ccc(Cn2c(O)c(C=Nc3ccc(O)cc3)c3ccccc3c2=O)cc1,25µM*,-3%
Clc1ccc(N/N=C/c2cccnc2)cc1,10%,-10%
Cc1ccc(NC(=S)NC(=O)c2ccc(F)cc2)cc1S(=O)(=O)Nc1ccccc1Cl,?,-5%
O=C1CN(C(=O)c2ccc(S(=O)(=O)N3CCCCC3)cc2)C(c2ccc(F)cc2)c2cc(F)ccc2N1 (stereo not drawn),-2%,-5%
SMILES,Cruzain noTriton,Cruzain inh Det
CCOC(=O)CSc1nc2ccc(NC(=O)COc3ccc(F)cc3)cc2s1,-4%,2%
Cc1ccc(S(=O)(=O)N(CC(=O)N=Nc2c(O)[nH]c3ccccc23)c2cccc(C)c2)cc1,-22%,-1%
O=C1C2=C(Nc3ccccc3SC2c2ccccc2C(F)(F)F)c2ccccc21 (stereo not drawn),?,-8%
COc1ccc(N2CC(NC(=O)c3ccc(S(=O)(=O)N4CCCCC4)cc3)CC2=O)cc1OC (stereo not drawn),?,-3%
COCc1cc(C)nc(OCC(=O)N/N=C/c2cc(C)n(-c3c(C)cccc3C)c2C)c1C#N,10%,-3%
Cc1ccc(NC(=O)C2CCCN(c3cnccn3)C2)cc1Cl (stereo not drawn),20%,-6%
COc1ccc(-c2nc(CSCC(=O)NCc3ccccc3Cl)c(C)o2)cc1OC,1%,-5%
CCOc1cc(/C=N/Nc2nc(-c3cccc(S(=O)(=O)N4CCCC4)c3)cs2)ccc1O,16µM*,-12%
Cc1cc2c(cc1C)CSC(c1ccc3ccccc3c1O)SC2,25µM*,0%
Cc1c(C(=O)NCc2ccc3c(c2)OCO3)oc2ccc(S(=O)(=O)N3CCCC3)cc12,16µM*,-1%
COc1ccccc1/C=C/C(=O)Nc1nc2n(n1)C(c1ccc(F)cc1)C=C(c1ccccc1)N2 (stereo not drawn),9%,-6%
O=C1CN(C(=O)CSc2nnc(-c3ccccc3)n2Cc2ccc3c(c2)OCO3)c2ccccc2N1,13µM*,28µM*
CCOC(=O)c1cc(-c2ccccc2)sc1NC(=O)C(C)N1C(=O)c2ccccc2C1=O (stereo not drawn),25µM*,-5%
COc1ccccc1N1CCN(C(=O)CCNS(=O)(=O)c2ccc3c(c2)CCN3C(=O)C2CC2)CC1,?,0%
CCCSCCCNC(=O)c1ccc(C)c(NC(=O)c2nsc3ccccc23)c1,5%,2%
CC(=O)N1CCCc2cc(S(=O)(=O)N3CCN(c4cccc(C(F)(F)F)c4)CC3)ccc21,?,-9%
Cc1cc(C(=O)COc2cccc(-n3cnnn3)c2)c(C)n1-c1ccccc1,20µM*,-7%
Cc1ccc(NS(=O)(=O)c2ccc3nc(-c4ccccc4)[nH]c3c2)cc1Cl,26%,3%
CCCCCCC(=O)Nc1nc(C)c(-c2csc(Nc3cc(OC)ccc3OC)n2)s1,10µM*,-2%
O=C(Cc1ccc(Cl)cc1)Nc1ccccc1Sc1ccccc1,-17%,-8%
C/C(=N\Nc1ccc(S(=O)(=O)Nc2ccc(Cl)cc2)cc1[N+](=O)[O-])c1ccc(N2CCOCC2)cc1,10µM*,-6%
CC(=O)Oc1oc(-c2ccccc2)nc1C=Nc1ccccc1,25µM*,25µM*
CCOc1ccc(S(=O)(=O)NCCC(=O)OCN2C(=O)c3ccccc3C2=O)cc1,-8%,-7%
COc1ccc(NC(=O)C2=C(C)Nc3ncnn3C2c2ccc(O)cc2)cc1 (stereo not drawn),-6%,-2%
O=C(CSc1nc(-c2ccc(F)cc2)nc2c1Cc1ccccc1O2)Nc1cccc(C(=O)O)c1,-2%,-4%
SMILES,Cruzain noTriton,Cruzain inh Det
CCn1c2ccccc2c2cc(NC(=O)COC(=O)c3cccc(S(=O)(=O)NC)c3)ccc21,-26%,-2%
CCN(CC)S(=O)(=O)c1ccc(-c2nnc(SCc3nnc(-c4ccccc4)o3)o2)cc1,25µM*,3%
Cc1cccc(-n2c(C)cc(C(=O)C(=O)Nc3ccccc3F)c2C)c1C,-28%,-16%
C#CCn1c(=NC(=O)c2ccc(Br)s2)sc2cc(NC(C)=O)ccc21,-18%,-12%
O=[N+]([O-])c1cc(-c2nc(-c3ccccc3)no2)ccc1N1CCCC1,13%,-3%
CSc1nc2sc3c(c2c(=O)n1Cc1ccccc1)CCC(C(C)(C)C)C3 (stereo not drawn),-5%,-1%
COc1ccc(NC(=O)c2ccccc2NC(=O)CSc2ccc(Cl)cc2)cc1,13µM*,9%
Cc1ccsc1-c1nc(C(N)=O)c2[nH]c(=O)n(-c3ccc(Cl)cc3)c2n1,10µM*,0%
COC(=O)c1ccc(Cn2c(SCc3cccc(C)c3)nc3ccncc32)cc1,?,-9%
O=C(Nc1ccc(N2CCCC2)cc1)c1cccc(F)c1,?,-14%
COc1ccc(CNC(=O)CN2C(=O)C3CCCN3c3ncc(Cl)cc32)cc1 (stereo not drawn),-26%,-3%
